A selection: hits, their analogues and other compounds. The true share with any hit is near 7.5%.
RORg inh = qHTS for inhibitors of ROR gamma transcriptional activity; Drosophila S2 Gal4-RORgamma UAS-luciferase reporter, 20 h; Potency, µM (doses to about 53.6 µM), for inactives: at the highest dose activity change, negative = inhibition, most hits filed as inhibitors; 310,000 compounds, 5.4% hits; further: potency means the concentration at half of the fitted maximal effect; nearly all actives have a fitted effect of over 60% in size
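Drosophila Schneider cells stably carrying a metallothionein-driven Gal4 DBD–ROR gamma fusion and a UAS-Photinus luciferase reporter were exposed to compound for 1 hr, then induced with copper sulfate (700 uM final) for 20 hr at ambient temperature before luminescence reading.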
VP16 counter = VP16 counterscreen qHTS for inhibitors of ROR gamma transcriptional activity | Drosophila S2 Gal4-VP16 UAS-luciferase, luminescence, 20 h | Potency, µM (doses to about 53.6 µM), without a hit: at the top dose activity, negative = inhibition, most hits filed as inhibitors | 310,000 compounds, 3.5% hits;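 further: Gal4-VP16 expression switched on by copper sulfate through the metallothionein promoter; potency means the concentration at half of the fitted maximal effect; nearly all actives have a fitted effect of over 50% in size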
ELG1 DNA repair = qHTS screen for small molecules that inhibit ELG1-dependent DNA repair in human embryonic kidney (HEK293T) cells expressing luciferase-tagged ELG1. Potency, µM (doses to about 46.1 µM), without a hit: at the highest dose activity change, negative = inhibition, most hits filed as inhibitors. HEK293T ELG1-luciferase reporter, luminescence, 16 h; DNA damage induced by 5-fluorouridine. 330,000 compounds, 2.3% hits; further: potency means the concentration at half of the fitted maximal effect; nearly all actives have a fitted effect of over 55% in size
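DMSO vehicle served as the neutral condition. Each well held 2,000 cells given 5-fluorouridine plus compound; after 16 hr at 37 °C/5% CO2, ONE-Glo was added and luciferase measured 30 min later.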
B2AR arrestin = qHTS assay of beta-arrestin-biased ligands of beta2-adrenergic receptor. 330,000 compounds, 0.02% hits. Potency, µM (doses to about 46.1 µM), for the others: at the top dose activation, actives largely listed as activators. beta-arrestin recruitment to beta2AR, cell-based reporter. Beta-2 adrenergic receptor (Homo sapiens), P07550;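 further: potency means the concentration at half of the fitted maximal effect; 0% = DMSO controls and full agonism = EC100 isoproterenol or metaproterenol; nearly all actives have a fitted effect of over 65% in size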
Target sequence (P07550 whole entry, looked up): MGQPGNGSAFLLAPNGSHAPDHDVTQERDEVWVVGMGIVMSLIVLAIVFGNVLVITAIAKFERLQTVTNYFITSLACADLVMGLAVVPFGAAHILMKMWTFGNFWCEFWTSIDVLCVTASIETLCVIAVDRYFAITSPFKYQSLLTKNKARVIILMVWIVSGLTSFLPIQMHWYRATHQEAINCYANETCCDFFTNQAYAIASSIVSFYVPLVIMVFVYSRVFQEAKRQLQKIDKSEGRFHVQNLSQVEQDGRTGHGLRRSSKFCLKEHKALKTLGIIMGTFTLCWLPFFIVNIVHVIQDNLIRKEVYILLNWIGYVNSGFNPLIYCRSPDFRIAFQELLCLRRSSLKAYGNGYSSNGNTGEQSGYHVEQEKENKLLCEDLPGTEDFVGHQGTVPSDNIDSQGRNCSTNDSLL
TSHR antag = Antagonists of the Thyroid Stimulating Hormone Receptor: HTS campaign; Thyrotropin receptor (Homo sapiens), P16473; TSHR-expressing cells, TSH-stimulated cAMP HTRF, 2 h; active compounds read low; activity change, negative = inhibition, % at 11.5 µM; 330,000 compounds, 0.2% hits; AID 504810, 2011;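 active means activity change below a set negative limit, meaning inhibition stronger than a set level, cut at about -70% in these data; inconclusive means activity change between two set negative limits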
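TSHR-expressing cells were treated with compounds, then stimulated with TSH at EC80 (4nM final) for 2 hours at 37 deg C. Cellular cAMP was measured by HTRF competition between lysate cAMP and cAMP-d2 for a cryptate-labelled anti-cAMP antibody.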
An asterisk follows results filed as active; ? = inconclusive; . = not tested or not shown; ! = a repeat was not active; [ ] = another dose, or the depositor's remark. Unless noted, the call rests on the fitted dose curve; in most records, active means well fitted curve in the direction sought with a large enough effect; inconclusive means small, poorly fitted or top-dose-only effect, or another doubt; inactive means no such curve, though single readings can be large; an effect the other way counts as inactive or inconclusive. Unless noted, on the % scale 0 is the no-effect control and ±100 the full control effect.

SMILES | RORg inh | VP16 counter | ELG1 DNA repair | B2AR arrestin | TSHR antag
O=C1c2ccccc2CC1Sc1nnc(-c2ccncc2)o1 (centres undefined) | 0% | ? | -8% | 0% | 13
Fc1ccccc1Cn1cc(C(=S)N2CCOCC2)c2ccccc21 | ? | 14% | -18% | -1% | -6
COc1ccc(OCC(=O)N2CCN(c3nnc(-c4ccccc4)c4ccccc34)CC2)cc1 | ? | ? | 16µM* | 0% | -10
O=C(NCCN1C(=O)S/C(=C\c2ccc(Cl)c(Cl)c2)C1=O)c1ccc2c(c1)C(=O)N(Cc1ccncc1)C2=O | ? | ? | 9.2µM* | 0% | -2
O=C(CSc1nc2ccc(N3CCOCC3)cc2c(=O)n1CCc1ccccc1)NCC1CCCO1 (centres undefined) | 5.6µM* | 13µM* | ? | 0% | 3
O=C(CSc1ccc(Cl)cc1)Nc1cccc(-c2nc3ccccc3[nH]2)c1 | ? | 10µM* | ? | -1% | -17
Cc1ccc2cc3c(NC(=O)c4ccco4)nn(CC(C)C)c3nc2c1 | -31% | -28% | -1% | 1% | -1
O=C(O)c1ccc2c(c1)C(=O)N([C@H](Cc1ccccc1)C(=O)O)C2=O | 1% | -2% | . | 0% | 43
O=C(NC1CC1)C1CCN(c2ccc(S(=O)(=O)N3CCOCC3)cc2)CC1 | -32% | -1% | 8% | 0% | 5
CCOc1ccc(CCNC(=O)c2sc3nc4n(c(=O)c3c2C)CCC4)cc1OCC | 18% | -2% | 6.5µM* | 0% | 8
c1ccc(CCNc2ncnc3nc[nH]c23)cc1 | 2% | ? | ? | 0% | -12
COc1ccc(Oc2ncc3nc(-c4cccc(C#N)c4)c(=O)n(Cc4cccc(OC)c4)c3n2)cc1 | -16% | -4% | . | . | .
O=C(NC1CCCC1)C1CCN(S(=O)(=O)c2ccccc2)CC1 | -6% | 2% | 3% | 0% | 9
COc1cccc(/C=N/NC(=O)C(=O)Nc2ccccc2OC(F)(F)C(F)F)c1O | 1µM* | 1.4µM* | ? | 0% | -11
Cc1ccc(NC(=O)CC2SC(=O)NC2=O)cc1 (centres undefined) | 5µM* | 4.5µM* | 0% | -2% | 9
CCN1C(=O)c2cccc3c(S(=O)(=O)NCC4CCCO4)ccc1c23 (centres undefined) | -43% | 3% | ? | 0% | 15
Cc1ccc(SCC(c2ccccc2)N2CCN(CC(C)C)CCC2=O)cc1 (centres undefined) | 22% | -15% | . | . | .
CCCNC(=S)N1CCN(c2nc(C)nc3sc4c(c23)CCCC4)CC1 | ? | -12% | ? | 0% | -8
CCOC(=O)N/N=C1/C[C@@H](O)[C@@H](O)[C@@H]2[C@@H]3C(=O)N(C4CCCCC4)C(=O)[C@H]3CC[C@H]12 | 4%[10 µM] | 1%[10 µM] | . | . | .
COC(=O)C1=NN(C(=O)c2ccccc2)C(O)(c2ccc([N+](=O)[O-])cc2)C1 (centres undefined) | 5µM* | 7.1µM* | 7% | 0% | 5
Cc1cc(C)cc(Oc2cc(NC(=O)c3cn(C)nc3C)cc([N+](=O)[O-])c2)c1 | ? | 7.9µM* | 6% | -1% | -14
CN(C)c1ncc2nc(-c3ccc(Cl)cc3)c(=O)n(CCC#N)c2n1 | -20% | 1% | . | . | .
Oc1ccc(/C=N/NC(=S)NC2CC3CCC2C3)cc1 (centres undefined) | 2.5µM* | 11µM* | ? | ? | -2
COc1ccc(-c2oc3cccnc3c2C#CC2(O)CCCCC2)cc1 | 7.1µM* | ? | ? | -1% | 10
CC1=NN(C(=O)c2c(Br)cnn2C)C(O)(C(F)(F)F)C1 (centres undefined) | 5.6µM* | 7.9µM* | 5% | -1% | 19
SMILES | RORg inh | VP16 counter | ELG1 DNA repair | B2AR arrestin | TSHR antag
O=C(Nc1ccc(Cl)cc1)OCCN1CCN(Cc2ccccc2)CCC1=O | ? | 2% | . | . | .
Cc1ccc(N2CC(C(=O)OCC(=O)c3ccc([N+](=O)[O-])cc3)CC2=O)cc1 (centres undefined) | 2% | 2% | 0% | 0% | -1
CN1CCN(c2ncc3ncc(=O)n(-c4ccccc4)c3n2)CC1 | -5% | 0% | . | . | .
CN(C)C(=S)N=Nc1[nH]c2ccccc2c1O | 0.89µM* | 5.6µM* | ? | ? | 2
Cc1cc(N/N=C/c2cccc([N+](=O)[O-])c2)nc(-n2nc(C)cc2C)n1 | 0.11µM* | 1µM* | -7% | 0% | 3
O=C(N/N=C/c1cc(Br)cs1)c1ccc2c(c1)OCCO2 | 11µM* | ? | ? | 0% | -7
COc1ccc(N(CC(=O)Nc2ccc(C)cc2)S(=O)(=O)c2c(C)noc2C)cc1 | 7% | -5% | 0% | 1% | -13
COc1ccc(C(=O)NC2CCCc3c2cnn3-c2ccccc2F)o1 (centres undefined) | ? | -25% | ? | 0% | 4
Cc1ccc(Cc2cnc(NC(=O)/C(C#N)=C/c3ccc(-c4ccc([N+](=O)[O-])cc4)o3)s2)cc1 | 2.2µM* | 0% | 18% | 0% | -1
CCOc1ccccc1N1C(=O)c2ccc(C(=O)Nc3cccnc3)cc2C1=O | 18% | 13µM* | 11% | 0% | 5
O=[N+]([O-])c1ccc(O)c(C2=NNC(c3ccccc3F)C2)c1 (centres undefined) | 6.3µM* | ? | ? | -1% | -39
O=C(NCC(c1cccs1)N1CCOCC1)c1cn(-c2ccccc2)nc1-c1ccccc1 (centres undefined) | . | . | ? | 0% | -12
COc1cc(NC(=O)c2ccccn2)cc(OC)c1OC | -5% | -11% | ? | -1% | -8
COc1ccccc1OCc1ccc(C(=O)NCc2cccnc2)o1 | 14% | 2% | -10% | 0% | 1
COc1cccc(Cn2c(=O)cnc3cnc(N4CCN(C)CC4)nc32)c1 | 35% | -10% | . | . | .
CCCCCC(=O)NC(=S)NC1C2CC3CC(C2)CC1C3 (centres undefined) | 2.2µM* | 7.9µM* | 13% | -1% | -19
CCOc1ccccc1N=Nc1c(C)[nH]n(C(N)=S)c1=O | 0.45µM* | 1.3µM* | -7% | ? | -15
CC(=O)Nc1ccc(Nc2c3c4c(cccc4n(C)c2=O)C(=O)c2ccccc2-3)cc1 | 6% | -4% | ? | -2% | -12
Cc1oc(-c2cc(F)ccc2F)nc1CN1CCN(c2ncnc3ccccc23)CC1 | ? | ? | ? | 0% | -26
COc1ccc(NC(=S)NC(=O)/C=C/c2ccccc2)cc1 | 7.1µM* | 7.1µM* | 2% | -4% | -6
Cc1oc(-c2ccc(Cl)cc2)nc1CN1CCCC(C(=O)NCc2cccnc2)C1 (centres undefined) | ? | 1% | 6.5µM* | -1% | -17

Screening results from PubChem.
